The source made the active and inactive calls. The calls were made as follows: active = hit-call score of the fitted dose curve at least 0.9, where 1 is the maximum; inactive = score below 0.9.
How the values were obtained:
[1] = read-out: C-C motif chemokine 2 (Homo sapiens) (UniProt P13500); assay: BSK_KF3CT_MCP1: BioMAP Diversity Plus: KF3CT Assay for Monocyte Chemoattractant Protein 1 (MCP1/CCL2) Biomarker Activity (AID 2283073); conditions: primary human keratinocytes with fibroblasts; actives raise or lower the signal
Summary of the method: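 KF3CT skin co-culture (keratinocytes/foreskin fibroblasts), 24 h post-dose; MCP-1 by ELISA; gain/loss of signal fit bidirectionally vs DMSO baseline.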

[2] = read-out: Matrix Metallopeptidase 9 (MMP9), MMP9 (gene 4318); assay: BSK_KF3CT_MMP9: BioMAP Diversity Plus: KF3CT Assay for Matrix Metallopeptidase 9 (MMP9) Biomarker Activity (AID 2283074); conditions: primary human keratinocytes with fibroblasts; actives raise or lower the signal;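 as to AC50: MMP9 protein level quantified by ELISA in the co-culture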
Summary of the method: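 ELISA read-out of MMP-9 at 24 h post-dosing in a co-culture of human skin keratinocytes and foreskin fibroblasts. Gain or loss of signal was fitted in both directions against DMSO.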

[3] = read-out: urokinase plasminogen activator (uPA), PLAU (gene 5328); assay: BSK_KF3CT_uPA: BioMAP Diversity Plus: KF3CT Assay for urokinase plasminogen activator (uPA) Biomarker Activity (AID 2283075); conditions: primary human keratinocytes with fibroblasts; actives raise or lower the signal
Summary of the method: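 Skin co-culture (keratinocytes + foreskin fibroblasts), human primary; 24 h post-dose; uPA by ELISA; gain/loss fit vs DMSO baseline.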

[4] = read-out: CD40, CD40 (gene 958); assay: BSK_LPS_CD40: BioMAP Diversity Plus: LPS Assay for CD40 Biomarker Activity (AID 2283076); conditions: primary human HUVEC with PBMC; actives raise or lower the signal
Summary of the method: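 ELISA readout of CD40 in HUVEC/PBMC co-culture (BSK_LPS system), 24 h post-dosing; bidirectional curve fit, DMSO baseline; parallel SRB total-protein staining for cytotoxicity.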

[5] = read-out: E-selectin (Homo sapiens) (UniProt P16581); assay: BSK_LPS_Eselectin: BioMAP Diversity Plus: LPS Assay for Eselectin Biomarker Activity (AID 2283077); conditions: primary human HUVEC with PBMC; actives raise or lower the signal
Summary of the method: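 ELISA readout of E-selectin, 24 h post-dose, HUVEC + PBMC co-culture (LPS system). Gain or loss of signal vs DMSO baseline, bidirectional fit.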

[6] = BSK_LPS_SRB: Viability Assessment in the BioMAP Diversity Plus: LPS Assay (AID 2283079); conditions: primary human HUVEC with PBMC;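 also: total protein by sulforhodamine B absorbance as a cytotoxicity measure; measured one day after compound addition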
Summary of the method: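 HUVEC + PBMC co-culture, LPS-stimulated; compound 24 h. 10% TCA fix, 0.1% SRB stain, A560. Bidirectional fit vs DMSO.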

[7] = read-out: Interleukin-1 alpha (IL1a), IL1A (gene 3552); assay: BSK_LPS_IL1a: BioMAP Diversity Plus: LPS Assay for Interleukin-1 alpha (IL1a) Biomarker Activity (AID 2283080); conditions: primary human HUVEC with PBMC; actives raise or lower the signal
Summary of the method: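 HUVEC/PBMC co-culture, LPS system; 24 h after dosing; IL-1a by ELISA; gain or loss of signal fitted bidirectionally vs DMSO baseline.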

[8] = read-out: Monocyte Chemoattractant Protein-1 (MCP1), CCL2 (gene 6347); assay: BSK_LPS_MCP1: BioMAP Diversity Plus: LPS Assay for Monocyte Chemoattractant Protein-1 (MCP1) Biomarker Activity (AID 2283081); conditions: primary human HUVEC with PBMC; actives raise or lower the signal;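 as to AC50: secreted MCP-1 protein quantified by ELISA in culture supernatant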
Summary of the method: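 ELISA read-out of MCP-1 after 24 h chemical dosing of a human umbilical vein endothelial cell/peripheral blood mononuclear cell co-culture stimulated with LPS. Gain or loss of signal fitted relative to DMSO controls.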

[9] = BSK_LPS_PGE2: BioMAP Diversity Plus: LPS Assay for Prostaglandin E2 (PGE2) Biomarker Activity (AID 2283082); conditions: primary human HUVEC with PBMC; actives raise or lower the signal;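 as to AC50: secreted prostaglandin E2 measured by ELISA in LPS-stimulated co-culture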
Summary of the method: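 ELISA read-out of PGE2 from human umbilical vein endothelial cells co-cultured with peripheral blood mononuclear cells under LPS, 24 h post-dose. Gain or loss of signal scored relative to DMSO baseline.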

Measured: AC50

Chain of E-selectin (Homo sapiens) (P16581 whole entry, looked up): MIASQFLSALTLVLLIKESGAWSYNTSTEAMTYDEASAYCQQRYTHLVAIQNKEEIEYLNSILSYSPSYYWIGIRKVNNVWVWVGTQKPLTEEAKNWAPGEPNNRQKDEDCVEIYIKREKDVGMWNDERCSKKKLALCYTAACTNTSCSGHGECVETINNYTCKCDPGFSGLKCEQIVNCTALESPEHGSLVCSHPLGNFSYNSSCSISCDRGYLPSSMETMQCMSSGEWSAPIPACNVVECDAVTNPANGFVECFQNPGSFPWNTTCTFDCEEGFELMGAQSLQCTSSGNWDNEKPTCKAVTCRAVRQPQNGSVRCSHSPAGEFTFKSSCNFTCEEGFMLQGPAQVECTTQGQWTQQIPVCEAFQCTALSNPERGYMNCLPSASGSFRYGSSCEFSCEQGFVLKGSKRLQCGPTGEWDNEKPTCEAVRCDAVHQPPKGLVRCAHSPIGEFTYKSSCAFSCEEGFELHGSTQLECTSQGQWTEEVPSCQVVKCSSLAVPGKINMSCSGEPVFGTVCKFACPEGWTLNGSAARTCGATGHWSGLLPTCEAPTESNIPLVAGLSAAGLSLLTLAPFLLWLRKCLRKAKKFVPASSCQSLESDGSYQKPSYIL

CCCCC(CC)CN1C(=O)C2C3C=CC(C3)C2C1=O (centres undefined)
active: [4] 11.6 µM | [6] 3.97 µM
inactive: [1] | [2] | [3] | [5] | [7] | [8] | [9]

CC(=O)[C@H]1CC[C@H]2[C@@H]3CCC4=CC(=O)CC[C@]4(C)[C@H]3CC[C@]12C
active: [4] 20 µM | [5] 25.3 µM | [6] 8 µM | [8] 25 µM
inactive: [1] | [2] | [3] | [7] | [9]

S=C([S-])NCCNC(=S)[S-].[Mn+2]
inactive: [1] | [3] | [4] | [6] | [7] | [8] | [9]
active: [2] 36.6 µM | [5] 7.58 µM

CCC(O)=C1C(=O)CC(C(=O)O)CC1=O (centres undefined)
inactive: [1] | [2] | [3] | [4] | [5] | [6] | [7] | [8] | [9]

N[C@@H](Cc1cc(I)c(Oc2ccc(O)c(I)c2)c(I)c1)C(=O)O
active: [5] 13.6 µM
inactive: [1] | [2] | [3] | [4] | [6] | [7] | [8] | [9]

C=CCOC(Cn1ccnc1)c1ccc(Cl)cc1Cl (centres undefined)
inactive: [1] | [2] | [3] | [5] | [6] | [7] | [8]
active: [4] 22.2 µM | [9] 0.27 µM

COCCO
inactive: [2] | [3] | [4] | [5] | [6] | [7] | [8] | [9]

OB(O)O
inactive: [1] | [2] | [3] | [4] | [5] | [6] | [7] | [8] | [9]

c1ccc(Nc2ccccc2)cc1
inactive: [1] | [2] | [3] | [4] | [5] | [6] | [7] | [8]
active: [9] 3.51 µM

CC(=O)S[C@@H]1CC2=CC(=O)CC[C@]2(C)[C@H]2CC[C@@]3(C)[C@@H](CC[C@@]34CCC(=O)O4)[C@H]12
active: [4] 25 µM | [5] 22.5 µM | [6] 20.9 µM | [7] 12.4 µM | [9] 15.6 µM
inactive: [1] | [2] | [3]

CCCCOC(=O)[C@@H](C)Oc1ccc(Oc2ccc(C(F)(F)F)cn2)cc1
inactive: [1] | [2] | [3] | [4] | [5] | [6] | [7] | [8] | [9]

CCSC(=O)N(CC(C)C)CC(C)C
inactive: [1] | [2] | [3] | [4] | [5] | [6] | [7] | [8] | [9]

Oc1ccc(C(c2ccc(O)cc2)C(Cl)(Cl)Cl)cc1
active: [1] 20 µM | [2] 24.6 µM | [3] 31.8 µM | [4] 24.9 µM | [6] 17 µM | [7] 24.8 µM | [8] 33.9 µM | [9] 29.3 µM

CCN(CC)C(=O)c1cccc(C)c1
inactive: [1] | [2] | [3] | [4] | [5] | [6] | [7] | [8] | [9]

CCCN(CCC)C(=O)SCC
inactive: [1] | [2] | [3] | [4] | [5] | [6] | [7] | [8] | [9]

C#CCOC(=O)[C@@H](C)Oc1ccc(Oc2ncc(Cl)cc2F)cc1
inactive: [1] | [2] | [3] | [4] | [5] | [6] | [7] | [8] | [9]

COC(=O)c1ccc(CNS(C)(=O)=O)cc1S(=O)(=O)NC(=O)Nc1nc(OC)cc(OC)n1
inactive: [1] | [2] | [3] | [4] | [5] | [6] | [7] | [8] | [9]

CCOC(=O)NCCOc1ccc(Oc2ccccc2)cc1
inactive: [3] | [5] | [7] | [9]
active: [1] 4.43 µM | [2] 30.3 µM | [4] 8.9 µM | [6] 14.2 µM | [8] 14.4 µM

CCCCOCCOCCOCc1cc2c(cc1CCC)OCO2
active: [4] 20 µM | [6] 12.1 µM
inactive: [1] | [2] | [3] | [5] | [7] | [8] | [9]

c1ccc2[nH]c(-c3cscn3)nc2c1
inactive: [1] | [2] | [3] | [4] | [5] | [6] | [7] | [8] | [9]

O=C(c1ccccc1)C1CCCCC1
inactive: [1] | [2] | [3] | [4] | [5] | [6] | [7] | [8] | [9]

COc1c(Cl)ccc(Cl)c1C(=O)O
inactive: [2] | [3] | [4] | [5] | [6] | [7] | [8] | [9]

From PubChem BioAssay (EPA / NIEHS)
